Our source for the Potency, activation and activity change, negative = inhibition values is PubChem BioAssay (NCATS).

In test [1] the target is Rap guanine nucleotide exchange factor 3 (Homo sapiens) (UniProt O95398). Kind of test: Confirmatory qHTS for antagonist of cAMP-regulated guanine nucleotide exchange factor 3 (EPAC1) (AID 1645880). Also: nearly all actives have a fitted effect of over 55% in size. Also: potency is read from the fitted curve at half-maximal effect.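 As to activity, negative = inhibition: plate controls were DMSO only for no effect and full effect of the ATA control for full effect.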 The following applies: EPAC1 Rap1B-BODIPY-GDP exchange, fluorescence; activity, negative = inhibition: at 115 µM (top of the series). The essentials: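 Released BODIPY-GDP fluoresces less than Rap1-bound BODIPY-GDP; the signal is followed at 480/540 nm at 5-min intervals over 30 min, after 5 min at room temperature. Reactions contain 100 nM EPAC1, 250 nM RAP1B-BODIPY-GDP and 50 uM GDP; results are normalized to ATA and DMSO.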
Background: qHTS replaces the single test concentration by a dilution series.

Test [2] shares this target. Description: Confirmatory qHTS for agonist of cAMP-regulated guanine nucleotide exchange factor 3 (EPAC1) (AID 1645881).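 Also: EPAC1 catalysed release of BODIPY-GDP from Rap1B seen as fluorescence loss; 100% = effect of cAMP agonist control; nearly all actives have a fitted effect of over 75% in size.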
Test [3] concerns the target Rap guanine nucleotide exchange factor 4 (Homo sapiens) (UniProt Q8WZA2). Description: Confirmatory qHTS for agonist of cAMP-regulated guanine nucleotide exchange factor 4 (EPAC2) (AID 1645884).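 Also: nucleotide exchange releases bodipy-GDP from Rap1 and this lowers its fluorescence; % is scaled to controls: 0 for no effect and ±100 for the full control effect; nearly all actives have a fitted effect of over 65% in size.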
The target in test [4] is Rap guanine nucleotide exchange factor 3 (Homo sapiens) (UniProt O95398). Description: Counterscreen qHTS for antagonist of cAMP-regulated guanine nucleotide exchange factor 3 (EPAC1) (AID 1645888). Also: % of control where 0% means no effect. The procedure, abridged: (§1)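 Measured: fluorescence of BODIPY-GDP bound to Rap1B, which falls as exchange proceeds. Conditions include 50 uM competing GDP, 5 and 30 min reads, and a later cAMP challenge for antagonist detection.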

Test [5] shares this target. Description: Counterscreen qHTS for agonist of cAMP-regulated guanine nucleotide exchange factor 3 (EPAC1) (AID 1645889). Also: % of control where 0% means no effect; nearly all actives have a fitted effect of over 40% in size. The essentials:
as §1

Molecules are shown by their SMILES. Records with an inconclusive call do not appear. A number with no mark means an inactive call. Calls of active or inactive are those of the source. Calls follow the shape of the dose curve; as a rule, active = well fitted curve in the direction sought with a large enough effect; inconclusive = small, poorly fitted or top-dose-only effect, or another doubt; inactive = no such curve, though single readings can be large; an effect the other way counts as inactive or inconclusive.

Rap guanine nucleotide exchange factor 4 (Homo sapiens), sequence (Q8WZA2 whole entry, looked up): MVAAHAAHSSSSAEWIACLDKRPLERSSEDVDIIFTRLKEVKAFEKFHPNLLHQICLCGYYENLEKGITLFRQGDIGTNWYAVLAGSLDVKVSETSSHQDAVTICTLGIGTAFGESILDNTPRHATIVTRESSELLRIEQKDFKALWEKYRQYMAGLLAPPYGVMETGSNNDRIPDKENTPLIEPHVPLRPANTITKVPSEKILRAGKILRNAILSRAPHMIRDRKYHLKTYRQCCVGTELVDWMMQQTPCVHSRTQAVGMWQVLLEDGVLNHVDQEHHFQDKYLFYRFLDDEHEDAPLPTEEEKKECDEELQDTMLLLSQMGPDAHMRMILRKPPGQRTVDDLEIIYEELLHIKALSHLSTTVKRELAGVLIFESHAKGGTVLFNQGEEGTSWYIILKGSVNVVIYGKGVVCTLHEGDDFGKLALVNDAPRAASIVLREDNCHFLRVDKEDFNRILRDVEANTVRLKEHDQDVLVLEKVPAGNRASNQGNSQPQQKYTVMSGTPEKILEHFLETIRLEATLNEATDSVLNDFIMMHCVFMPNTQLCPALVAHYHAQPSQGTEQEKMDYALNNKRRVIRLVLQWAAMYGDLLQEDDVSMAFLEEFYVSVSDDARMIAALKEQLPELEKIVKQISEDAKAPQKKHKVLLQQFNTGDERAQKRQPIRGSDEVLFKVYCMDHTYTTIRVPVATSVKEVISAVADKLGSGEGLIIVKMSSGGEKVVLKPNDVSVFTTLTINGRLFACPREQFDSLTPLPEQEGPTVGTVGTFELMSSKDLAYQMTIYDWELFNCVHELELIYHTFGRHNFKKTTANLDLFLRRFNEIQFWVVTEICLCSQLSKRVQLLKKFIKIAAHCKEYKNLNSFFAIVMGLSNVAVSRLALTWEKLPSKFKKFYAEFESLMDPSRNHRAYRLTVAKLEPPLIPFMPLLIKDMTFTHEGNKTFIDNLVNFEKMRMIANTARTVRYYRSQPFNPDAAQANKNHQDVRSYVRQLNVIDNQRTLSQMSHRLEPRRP
Rap guanine nucleotide exchange factor 3 (Homo sapiens), sequence (O95398 whole entry, looked up): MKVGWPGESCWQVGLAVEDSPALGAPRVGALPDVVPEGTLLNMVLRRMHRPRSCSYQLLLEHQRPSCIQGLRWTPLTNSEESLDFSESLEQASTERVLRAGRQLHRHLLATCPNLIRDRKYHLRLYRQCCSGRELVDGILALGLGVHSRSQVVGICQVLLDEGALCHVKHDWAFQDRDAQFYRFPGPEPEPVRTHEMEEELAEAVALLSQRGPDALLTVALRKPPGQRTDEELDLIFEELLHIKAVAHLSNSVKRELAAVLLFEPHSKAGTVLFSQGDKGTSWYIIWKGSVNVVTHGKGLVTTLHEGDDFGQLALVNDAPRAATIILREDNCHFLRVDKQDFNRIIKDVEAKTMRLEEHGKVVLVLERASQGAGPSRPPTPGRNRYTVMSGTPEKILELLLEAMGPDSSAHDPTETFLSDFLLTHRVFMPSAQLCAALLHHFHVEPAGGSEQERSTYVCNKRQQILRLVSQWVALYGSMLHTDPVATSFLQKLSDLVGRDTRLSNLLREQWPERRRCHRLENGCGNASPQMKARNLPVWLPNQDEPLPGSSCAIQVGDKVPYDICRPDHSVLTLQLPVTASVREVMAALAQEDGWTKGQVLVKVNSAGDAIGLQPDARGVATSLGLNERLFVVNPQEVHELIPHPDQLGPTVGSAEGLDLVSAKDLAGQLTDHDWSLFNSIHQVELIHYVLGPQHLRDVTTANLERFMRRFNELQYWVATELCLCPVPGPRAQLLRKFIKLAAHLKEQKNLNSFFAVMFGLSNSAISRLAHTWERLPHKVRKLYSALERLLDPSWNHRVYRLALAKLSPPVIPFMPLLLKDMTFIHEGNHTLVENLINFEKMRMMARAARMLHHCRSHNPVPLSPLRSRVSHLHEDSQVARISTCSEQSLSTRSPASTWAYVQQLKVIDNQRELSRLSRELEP

Turning to `Cc1nc(N(C)C)c2sc(=S)n(Cc3ccccc3)c2n1`, the Potency entry in test [1] and in test [2] was “inactive” in each case. Besides, the activation was 11.2% [at 17.1 µM, percent relative to cAMP agonist control] in test [3] and 9.98% [at 30.8 µM] in test [5]. Also, the activity change, negative = inhibition in test [4] was -16.2% [at 30.8 µM].
`CCOC(=O)c1c(NC(=O)CSc2nc3ccc(C)cc3[nH]2)sc2c1CC(C)(C)NC2(C)C`: the Potency entry in test [1], in test [2], in test [3] and in test [4] was “inactive” throughout.
For `COc1ccc(NC(=O)c2cc(-c3ccco3)nc3ccccc23)cc1S(=O)(=O)N1CCOCC1`, the Potency in test [1] was 9.53 µM (active). For the same compound, the Potency result in test [2], in test [3] and in test [4] was “inactive” in each case.
As to `CCC(=O)NC(c1cccs1)c1cc([N+](=O)[O-])c2cccnc2c1O` (configuration not stated), the Potency in test [1] was 42.6 µM (active). Moreover, the Potency result in test [2], in test [3] and in test [4] was “inactive” in each case.
Take `CSc1nc(C)cc(C)c1S(=O)(=O)c1ccccc1C`: the Potency result in test [1] and in test [2] was “inactive” each time. The activation in test [3] is 8.78% [at 17.1 µM, percent relative to cAMP agonist control]. The activity change, negative = inhibition in test [4] is -5.37% [at 30.8 µM].
For `C[C@@H]1CC=C[C@H]2[C@H]1C(=O)N(Cc1ccccc1)[C@H]2c1ccc(-c2ccoc2)cc1F`, the Potency entry in test [1], in test [2], in test [3] and in test [4] was “inactive” in each case.
As for `Cc1ncc(CO)c2c1Oc1nc(-c3ccccc3F)nc(SCC(=O)N(C)c3ccccc3)c1C2`, in test [1], the Potency is 30.1 µM (active). Moreover, the Potency entry in test [2], in test [3], in test [4] and in test [5] was “inactive” each time.
Regarding `O=C(CN1C(=O)c2ccccc2C1=O)Nc1cc([N+](=O)[O-])ccc1O`, the Potency result in test [1], in test [2], in test [3] and in test [4] was “inactive” each time.
On to `COc1ccc(-c2nc(C)ncc2-c2ccc(Cl)cc2)c(O)c1`, for which the Potency entry in test [1], in test [2], in test [3] and in test [4] was “inactive” throughout.
In the case of `N=c1c(S(=O)(=O)c2ccc(Br)cc2)cc2c(=O)n3ccccc3nc2n1C1CCCC1`, the Potency entry in test [1], in test [2], in test [3], in test [4] and in test [5] was “inactive” in each case.
As to `COc1ccc2cc(/C=C3\SC(=S)NC3=O)c(N3CCOCC3)nc2c1`, in test [1], the Potency was 20 µM (active). For the same compound, in test [2], the Potency entry was “inactive”. Moreover, the activation in test [3] was 0.207% [at 17.1 µM, percent relative to cAMP agonist control]. For the same compound, in test [4], the activity change, negative = inhibition was 3.21% [at 30.8 µM].
On to `O=C(/C=C/c1ccco1)N1CCCC(c2ccccc2)C1` (configuration not stated), for which the Potency in test [1] is 67.5 µM (active). The Potency result in test [2], in test [3] and in test [4] was “inactive” in each case.
Regarding `Cc1cnc(C(=O)OCC(=O)Nc2ccc(Oc3ccccc3)cc2)cn1`, the Potency result in test [1], in test [2], in test [3] and in test [4] was “inactive” throughout.
For `O=C(Nc1sc2c(c1C(=O)O)CCC2)c1ccccc1F`, the Potency result in test [1], in test [2], in test [3] and in test [4] was “inactive” in each case.
`CCOC(=O)C1Nc2c(F)cc(C)cc2C2c3ccccc3CC12` (configuration not stated): the Potency entry in test [1], in test [2], in test [3] and in test [4] was “inactive” in each case.
Turning to `COc1cccc(N(C(=O)c2ccco2)C(C(=O)NC2CCCC2)c2cccnc2)c1` (configuration not stated), the Potency entry in test [1], in test [2], in test [3] and in test [4] was “inactive” throughout.
On to `CCCCN(C(=O)c1ccc2c(c1)OCO2)c1ccccc1`, for which the Potency result in test [1], in test [2], in test [3] and in test [4] was “inactive” in each case.
On to `COc1cc2c(cc1OC)C(COc1ccc(F)cc1)N(C(C)=O)CC2` (configuration not stated), for which the Potency result in test [1], in test [2], in test [3], in test [4] and in test [5] was “inactive” each time.
Take `Cc1ccc(-c2ccccc2C2=CC(=O)CC(C)(C)C2=O)cc1`: the Potency entry in test [1] and in test [2] was “inactive” each time. For the same compound, the activation was -2.04% [at 17.1 µM, percent relative to cAMP agonist control] in test [3] and 11.7% [at 30.8 µM] in test [5]. Moreover, the activity change, negative = inhibition in test [4] is 11.7% [at 30.8 µM].
For the compound `CC(C)c1ccc(OCC(=O)Nc2cccc(C(=O)Nc3ccccc3C(=O)O)c2)cc1`, the Potency in test [1] is 75.7 µM (active). Also, the Potency result in test [2], in test [3], in test [4] and in test [5] was “inactive” throughout.
With `CN(Cc1ccnc2ccccc12)C(=O)C1CCC(=O)N(Cc2ccccc2F)C1` (configuration not stated), the Potency result in test [1], in test [2], in test [3] and in test [4] was “inactive” throughout.
Consider `CC1=CC(C)(C)N(C(=O)c2ccc(F)cc2)c2cc3c(cc21)OCO3`, for which the Potency result in test [1], in test [2], in test [3] and in test [4] was “inactive” in each case.
As for `O=[N+]([O-])c1ccccc1O[C@@H]1O[C@H](CO)[C@H](O)[C@H](O)[C@H]1O`, the Potency entry in test [1], in test [2], in test [3] and in test [4] was “inactive” in each case.
`CCCN(CC1CC1)c1cc2c(c3c1ccn3C)C1CCC2C1` (configuration not stated): the Potency result in test [1], in test [2], in test [3], in test [4] and in test [5] was “inactive” throughout.
`Cc1cc(C)cc(NC(=O)CSc2nnc(-c3cc4occc4n3C)n2-c2ccccc2C)c1`: the Potency result in test [1], in test [2], in test [3] and in test [4] was “inactive” in each case.
As to `Cc1nnc(SCc2ccccc2CSc2nnc(C)s2)s1`, the Potency entry in test [1], in test [2], in test [3], in test [4] and in test [5] was “inactive” throughout.
As for `O=C1CCc2cc(S(=O)(=O)NCc3ccc(F)cc3)cc3c2N1CC3`, the Potency entry in test [1], in test [2], in test [3], in test [4] and in test [5] was “inactive” throughout.
With `COc1ccc(N2C(=O)CSC2c2cccc(F)c2)c(OC)c1` (configuration not stated), the Potency entry in test [1] and in test [2] was “inactive” each time. Also, the activation was 2.35% [at 17.1 µM, percent relative to cAMP agonist control] in test [3] and 1.09% [at 30.8 µM] in test [5]. Besides, in test [4], the activity change, negative = inhibition is -18.3% [at 30.8 µM].
